About 3,700 (7%) of roughly 53,000 sequences were called active. The entries come from a sample that favours actives as a whole. A number with no mark means an inactive call.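 The calls were made as follows: active = gene knockdowns whose robust z-score for IL-1 alpha signal is at least 2 or at most -2, so actives lie on both sides; inactive = the rest.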
Assay: Components of the Cytosolic LPS Sensing Pathway: Gene Identification via Genome-wide siRNA Screen;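 also: robust z of the log signal after scaling to non-targeting control siRNA wells of the plate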
Conditions: RAW264.7 macrophages, IL-1a HTRF, actives lie on both sides, screened at 100 nM (by protocol), cells primed 5 h with Pam3CSK4 first
Summary of the method: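 Mouse macrophage line RAW264.7 is transfected with siRNA (100 nM final), grown 48h, primed with TLR ligand Pam3CSK4 5 h and given intracellular LipidA 24 h. IL-1a in supernatant is read by HTRF and viability by luminescence.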

Going from GGUUUCUUCAUCUUGUAUUTT against Gjd4 to CCCGAGACCAUUAAUGAUUTT against Snx3, the z-score falls from 0.184 to -0.306.

Compared with CGAACCCUAGCGGAAAUUGTT against Nono, GGGCUCUACAGUUUUUAAUTT against Atp5g3 is higher in z-score: -1.54 for the first, 1.31 for the second.

Going from “GCAGUUUCGUUCCUACUCGTT against Cdkn2aipnl” to GCAGAUAAUCUAGCAAAGATT against Agps, the z-score rises from 0.796 to 0.903.

Going from “CCGAAAUCCUACAUAUAUGTT against B430209F14Rik” to GGGUGAGACUUUUAUUAUUTT against Epdr1, the z-score falls from -0.306 to -0.468.

Compared with GGACAUAUAGCUGAUUUCUTT against Ctdsp2, GGGAUGGAAACCCUGGAUCTT against Col3a1 is lower in z-score: 1.97 for the first, 0.438 for the second.

Compared with CCUUAGGAUCGUCUUAUUATT against Zic2, CGACCUGACUUUUCUUAGGTT against Dynlrb2 is higher in z-score: 0.619 for the first, 0.855 for the second.

Going from GGCAACUUUGUUAUAUACATT against Ctr9 to GGAUCUUCUACACAGUAAATT against Ppp2r3d, the z-score falls from 0.212 to -0.0431.

Going from GGGCAUCAGCUAUUAAAGATT against Tpmt to GGCUAGAUGACAACCGCAUTT against Flrt1, the z-score rises from 0.488 to 1.13.

Compared with GGGAGUUAUAUAAAUGCAUTT against Taf7l, CGAAAUGACAGUGUUAUUCTT against Mpl is higher in z-score: -1.13 for the first, 0.185 for the second.

Compared with GGUAUGAUGGGAAAUUUUUTT against Tmod2, GGAAUCGGUGUAUUCGUUUTT against Sectm1b is lower in z-score: 1.07 for the first, 0.593 for the second.

Compared with GGAAGACAAAGUCUGGGUGTT against Hpx, GGAGAAGUUCCCUAACAUGTT against Ppan is lower in z-score: -0.915 for the first, -1 for the second.

First: GCCAGUAAGGAAUUCAACUTT against C3
Second: GGGCAUUGAAGCAAAUAUATT against Tmprss15
The z-score of the first is lower: -1.29 for the first, 0.323 for the second.

Compared with GGACGCAUGAUGUGGGUUCTT against Tmem41a, AUGGUGCUGUUUUAUUUGUTT against Olfr671 is lower in z-score: -0.626 for the first, -0.807 for the second.

Going from UAUCGUCCACAACUACUCATT against Epn1 to GGACAUCCAACCGUACAUGTT against Ccnd2, the z-score falls from 1.14 to 0.247.

Compared with GCCCUUUGACAAUUUGUUUTT against Stra6l, CCUAUGUAACACAAACAUUTT against Orc5 is higher in z-score: -0.661 for the first, 0.721 for the second.

Compared with GGAGGGAGUAUCCAUGUCATT against Nr2c2, GGUCGACAGACUCUUGCAUTT against Mylk3 is lower in z-score: 0.209 for the first, -0.982 for the second.

Going from GCAAGCAGAGAUGUUACAUTT against Olfr1284 to GGUGCUGUAUUUGAUGUUATT against Nudt6, the z-score rises from -0.975 to 0.544.

Compared with GGUGAUGGUGAACAAGAAATT against Lgals9, GGCUCACGCUCGUUACCUATT against Nwd1 is lower in z-score: -0.811 for the first, -1.86 for the second.

Compared with GGGUCCUAAGACUAUUGAUTT against Eif4g1, GCUUCCUUCUUCUUGUCCATT against Vmn1r42 is lower in z-score: 0.274 for the first, -0.475 for the second.

Going from GGAUGUUCAACCUAAACGATT against Ferd3l to GGUUCAGAAGUCUAUGUCUTT against Ufsp1, the z-score rises from -0.347 to 0.866.

Compared with GGCCUAGUUCCAGUUAUGCTT against Olfr1093, CCGCUACCUUAAGCACCUATT against Terf2ip is higher in z-score: -1.41 for the first, 0.231 for the second.

Compared with GGUUUGACUAACUUUCCUUTT against Fbxl15, GGAACAGUGCUUGUAUCAGTT against Clasrp is higher in z-score: 0.198 for the first, 0.675 for the second.

Going from GGUUCCUUCGUGAAUGUCATT against Glp1r to GCUAAUCGGAUGCUGAAGCTT against Psmb7, the z-score rises from 0.0826 to 0.71.

First: CCUUAUGUCCCUAAGGCUATT against Mbd3
Second: CCUCAGUUAUAGAUGAUCUTT against Rdh11
The z-score of the first is lower: -0.109 for the first, 0.319 for the second.

First: CCCUCAAAUAACAUCCAGGTT against Sh3d21
Second: GGAAAUCUAUUUCAUUGACTT against Zcchc10
The z-score of the first is lower: -1.93 for the first, 0.956 for the second.

First: GGGUUUCCUACAGAGUACCTT against Amer3
Second: GGCAUGGAUUGGUGAGAUUTT against 9330175E14Rik
The z-score of the first is lower: -0.845 for the first, -0.576 for the second.

First: GCAUUAAGCACGAGAAAAATT against Slc18a2
Second: GGACCACUUGUAGUAUUUGTT against Map7d1
The z-score of the first is lower: 0.575 for the first, 0.593 for the second.

First: GGCAACUGCCUUUACCAUATT against Tceanc2
Second: GGAGAUCGACCUGUCUAUGTT against Cep164
The z-score of the first is higher: 1.67 for the first, 0.988 for the second.

Compared with CGGAAAAGAUCCCUAUUGUTT against Adam5, GGGACGUGCAAUUGUCUGATT against Mfsd6 is lower in z-score: 0.373 for the first, 0.0857 for the second.

Going from GGAAGUGGAAAAAGUUUAGTT against Brip1 to GCAGUUUUGGGCAAUACCUTT against Olfr358, the z-score rises from 0.442 to 1.22.

Compared with GCAACGCAACAGCAUUCCUTT against Psmg1, GGAUAUGCUGAGGUGGUGGTT against Cpsf7 is lower in z-score: 1.34 for the first, -1.07 for the second.

Compared with GGUGUACAUGGACAUCAAGTT against Ppie, GGUCUUUGAGUUAAACCAUTT against Cdc7 is lower in z-score: 0.0171 for the first, -0.0476 for the second.

Going from CCUGAGCUAGAAUCUCAGATT against Zmat2 to CCCUUUCAACCAUUAAGCUTT against Kcns2, the z-score falls from 0.715 to 0.243.

First: GGAUGGGUCAAUGUUCUACTT against V1rb6
Second: CCAUGUGUAAAGGGAGAAATT against Nxph2
The z-score of the first is lower: 0.232 for the first, 0.893 for the second.

First: CCAGUUGUGUGAAUUAUGUTT against Psmd2
Second: CCUACCGUUACCUAAGUGATT against Kcnj5
The z-score of the first is lower: -2 for the first, -1.15 for the second.

Going from GCAAUGAGUAUUCAUGCAATT against Sec61a2 to CCUUCAGUGCUGUAGUGUATT against Rasl10b, the z-score rises from -1.86 to 0.37.

First: GGAGUCCUAGAACACACAGTT against Snap29
Second: GGAAUAUUAUGGGUAUCGATT against Cacna1s
The z-score of the first is lower: -1.79 for the first, 0.952 for the second.

Going from GGUGGACUCUGUUUAAAAATT against Mtnr1a to GGUCUGUGAAAUGAAAAAUTT against Brix1, the z-score falls from 0.971 to -0.473.

Compared with CGGGUAUCAUCGAUUAUGGTT against Tnfaip6, GGAGUGCAGUACAAAGGACTT against Ahsa1 is higher in z-score: -0.356 for the first, 0.872 for the second.

Compared with GCCCAGCUCAAAUCUCCAUTT against Defb41, GGACUUUUCAUUUGAAGCATT against Gar1 is lower in z-score: 1.05 for the first, 1.03 for the second.

First: GGAGUUUGUAGCUGACAUCTT against Dcaf15
Second: CCUGGACAAGCUAUACCUUTT against Cdc45
The z-score of the first is lower: -1.02 for the first, 0.952 for the second.

Compared with GGCAUUGUAACCCUUGUAATT against Zscan26, CGACUGGAUACCAAAUUACTT against Mtrex is lower in z-score: -0.684 for the first, -1.21 for the second.

GGAUCAUGAGAAUAUCAUCTT against P4hb showed a z-score of 0.816.

In the case of GGUUCUGGAGCAAAUCCACTT against Styk1, the z-score is reported as 2.37 (active).
For GGUGGGAAGAUAGAUAAAATT against Mamstr, the z-score was 3.28 (active).
In the case of GCUUGAAUUUCUGUGGAGGTT against Olfr1320, the z-score is reported as -2.44 (active).
For GGGAAAAGAAAGUACCUACTT against Zcchc10, the z-score was 2.26 (active).
With CACAGAACAUCAUCUCCCATT against Olfr887 the z-score was -2.79 (active).
With GGUCCUACAGGAGAAGAUCTT against Tekt2 the z-score was -2.09 (active).
With GCUAAGUCGGAGCAGUUUUTT against Clba1 the z-score was 2.07 (active).
With GCAAGCUACAUGCAUACAUTT against Zfp945 the z-score was 3.59 (active).
With GGUACAAGGUCAUCAUGAGTT against Olfr1341 the z-score was -2.85 (active).
For GGAACUUGAACUAAAAAUGTT against Eaf1, the z-score was 2.5 (active).
For GGAUUUUCGAUUCUCUUACTT against Glg1, the z-score was 2.25 (active).
In the case of GCCGUAUCACCCUAAACUATT against Pxylp1, the z-score is reported as 2.05 (active).
For GCGGGAACUUAAAGUUUACTT against Yars, the z-score was 3.18 (active).
With CCCGUCAAUACCACUUACCTT against Sidt2 the z-score was 2.19 (active).
With GCUUGUGCGAGUGUUGGAUTT against Has1 the z-score was 2.21 (active).
With GCUCUCAGAUGACAUCACUTT against Supt5 the z-score was -2.43 (active).
With GGAUGGCAUGUCCUUCCAATT against Elf3 the z-score was 2.85 (active).
With GGCAUUGCUGACUACAAACTT against Tcn2 the z-score was 2.15 (active).
In the case of CCACCAGAAUCCUAACACATT against Nucb2, the z-score is reported as 2.55 (active).
In the case of GGACUUACAUGGAAUUUUATT against Eftud2, the z-score is reported as -2.07 (active).
With GCCUUUCUCGCUACUUAGUTT against Cltc the z-score was 2.83 (active).
For GGAAAUCCAACUUCUUUCATT against Ebf2, the z-score was 2.7 (active).
In the case of GGUGUCUGCGUGAAGAUCATT against Cacng8, the z-score is reported as 2.81 (active).

Source: PubChem BioAssay AID1508600 (Functional Genomics Laboratory (NCATS/FGL), 2020)
